Holding throughout (assay): yeast three-hybrid, YBZ-1, SC-Leu-His + 0.5 mM 3-AT, 4 days
Common to all, as to settings: tags: N-Gal4 AD-HA kept; label: inside an RPR1-promoter hybrid RNA with tandem MS2 sites; ssRNA

The target of one experiment is PUM1 PUF domain R5-MKC (Homo sapiens, UniProt Q14671 828-1176, C1007M;R1008K;Q1011C). A digest of the protocol:
(§1)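 The interaction score is the logarithmic change in variant frequency from input to selection. It uses log2, with a pseudocount of 1 for absent variants, and frequencies came from PCR-amplified, Illumina-sequenced repeat regions. The libraries were Pumilio-1 PUF domains randomized at the three base-contacting residues per repeat, co-expressed with matching RNA elements in strain YBZ-1 (LexA–MS2 coat fusion, HIS3 reporter). Plating lasted four days on SC-Leu (input) or SC-Leu-His + 0.5 mM 3-AT (selection).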

A further experiment deals with PUM1 PUF domain R5-GNN (Homo sapiens, UniProt Q14671 828-1176, C1007G;R1008N;Q1011N). A digest of the protocol:
as §1

The target of a further experiment is PUM1 PUF domain R4-RFP (Homo sapiens, UniProt Q14671 828-1176, N971R;H972F;Q975P). An outline of the steps: as §1
The next experiment deals with PUM1 PUF domain R5-KCL (Homo sapiens, UniProt Q14671 828-1176, C1007K;R1008C;Q1011L). A digest of the protocol:
as §1

The target of the next experiment is T1, PUM1 PUF domain R6-FRS (Homo sapiens, UniProt Q14671 828-1176, N1043F;Y1044R;Q1047S).
T1 sequence: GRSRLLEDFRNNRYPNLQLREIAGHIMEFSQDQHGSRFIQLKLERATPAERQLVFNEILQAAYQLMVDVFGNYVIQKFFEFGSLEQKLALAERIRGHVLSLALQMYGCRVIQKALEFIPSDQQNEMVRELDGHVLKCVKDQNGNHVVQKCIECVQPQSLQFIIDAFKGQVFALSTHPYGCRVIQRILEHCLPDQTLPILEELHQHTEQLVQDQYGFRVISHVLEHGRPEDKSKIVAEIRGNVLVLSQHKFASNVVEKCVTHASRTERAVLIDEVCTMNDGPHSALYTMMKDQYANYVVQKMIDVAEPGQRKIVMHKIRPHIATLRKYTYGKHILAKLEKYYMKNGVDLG
A digest of the protocol: as §1

The target of the next experiment is PUM1 PUF domain R5-MYR (Homo sapiens, UniProt Q14671 828-1176, C1007M;R1008Y;Q1011R). A digest of the protocol:
as §1

For another experiment, the target named is PUM1 PUF domain R8-PHR (Homo sapiens, UniProt Q14671 828-1176, N1122P;Y1123H;Q1126R). An outline of the steps: as §1
The next experiment addresses PUM1 PUF domain R3-GPY (Homo sapiens, UniProt Q14671 828-1176, C935G;R936P;Q939Y). An outline of the steps:
as §1

A further experiment concerns the target PUM1 PUF domain R4-NPN (Homo sapiens, UniProt Q14671 828-1176, H972P;Q975N). A digest of the protocol: as §1
In another experiment the target is PUM1 PUF domain R5-SPR (Homo sapiens, UniProt Q14671 828-1176, C1007S;R1008P;Q1011R). A digest of the protocol:
as §1

In a further experiment the target is PUM1 PUF domain R5-KAM (Homo sapiens, UniProt Q14671 828-1176, C1007K;R1008A;Q1011M). A digest of the protocol:
as §1

A further experiment has as its target PUM1 PUF domain R2-EWL (Homo sapiens, UniProt Q14671 828-1176, N899E;Y900W;Q903L). An outline of the steps: as §1
The next experiment addresses PUM1 PUF domain R3-FCM (Homo sapiens, UniProt Q14671 828-1176, C935F;R936C;Q939M). A digest of the protocol: as §1
Another experiment has as its target PUM1 PUF domain R3-MCV (Homo sapiens, UniProt Q14671 828-1176, C935M;R936C;Q939V). A digest of the protocol: as §1
A further experiment has as its target PUM1 PUF domain R3-SKL (Homo sapiens, UniProt Q14671 828-1176, C935S;R936K;Q939L). A digest of the protocol:
as §1

Another experiment deals with PUM1 PUF domain R3-VRK (Homo sapiens, UniProt Q14671 828-1176, C935V;Q939K). A digest of the protocol:
as §1

For another experiment, the target named is PUM1 PUF domain R7-MSR (Homo sapiens, UniProt Q14671 828-1176, S1079M;N1080S;E1083R). A digest of the protocol:
as §1

A further experiment deals with PUM1 PUF domain R7-RIR (Homo sapiens, UniProt Q14671 828-1176, S1079R;N1080I;E1083R). An outline of the steps:
as §1

Turning to “GGCUAGAACUAGUGGAUCCCCCGGCGCCCGGCGGCUCGAGCCCGGGUAAGUGUUAAUAGUCUGCAUGCCGCCGGGCGCCAUGCCUGCAGGUCGACUCUAGAAAACAUG”, the figures for the binding signal with PUM1 PUF domain R5-MKC and with PUM1 PUF domain R5-GNN were 2.53 log2 enrichment (interaction score) and 3.44 log2 enrichment (interaction score), respectively.
On to “GGCUAGAACUAGUGGAUCCCCCGGCGCCCGGCGGCUCGAGCCCGGGUAAGUGUAAAUAGUCUGCAUGCCGCCGGGCGCCAUGCCUGCAGGUCGACUCUAGAAAACAUG”, for which the binding signal with PUM1 PUF domain R4-RFP was 6.66 log2 enrichment (interaction score); in the experiment with PUM1 PUF domain R5-KCL, 2.45 log2 enrichment (interaction score); with PUM1 PUF domain R6-FRS, 2.9 log2 enrichment (interaction score); in the experiment with PUM1 PUF domain R5-MYR, 2.55 log2 enrichment (interaction score); with PUM1 PUF domain R8-PHR, 4.34 log2 enrichment (interaction score); in the experiment with PUM1 PUF domain R3-GPY, 6.77 log2 enrichment (interaction score).
Take “GGCUAGAACUAGUGGAUCCCCCGGCGCCCGGCGGCUCGAGCCCGGGUAAGUGUAUAUAGUCUGCAUGCCGCCGGGCGCCAUGCCUGCAGGUCGACUCUAGAAAACAUG”: the figures for the binding signal with PUM1 PUF domain R4-RFP and in the experiment with PUM1 PUF domain R4-NPN were 3.26 log2 enrichment (interaction score) and 3.56 log2 enrichment (interaction score), respectively.
For the sequence “GGCUAGAACUAGUGGAUCCCCCGGCGCCCGGCGGCUCGAGCCCGGGUAAGUGUCAAUAGUCUGCAUGCCGCCGGGCGCCAUGCCUGCAGGUCGACUCUAGAAAACAUG”, the binding signal is 3.63 log2 enrichment (interaction score) with PUM1 PUF domain R5-KCL, 5.38 log2 enrichment (interaction score) with PUM1 PUF domain R5-SPR and 3.82 log2 enrichment (interaction score) with PUM1 PUF domain R5-KAM.
On to “GGCUAGAACUAGUGGAUCCCCCGGCGCCCGGCGGCUCGAGCCCGGGUAAGUGUAAAAAGUCUGCAUGCCGCCGGGCGCCAUGCCUGCAGGUCGACUCUAGAAAACAUG”, for which, in the experiment with PUM1 PUF domain R2-EWL, the binding signal is 6.51 log2 enrichment (interaction score).
As to “GGCUAGAACUAGUGGAUCCCCCGGCGCCCGGCGGCUCGAGCCCGGGUAAGUGUAAGUAGUCUGCAUGCCGCCGGGCGCCAUGCCUGCAGGUCGACUCUAGAAAACAUG”, the values for the binding signal with PUM1 PUF domain R3-FCM and in the experiment with PUM1 PUF domain R3-MCV were 4.3 log2 enrichment (interaction score) and 2.64 log2 enrichment (interaction score), respectively.
For the sequence “GGCUAGAACUAGUGGAUCCCCCGGCGCCCGGCGGCUCGAGCCCGGGUAAGUGUAAUUAGUCUGCAUGCCGCCGGGCGCCAUGCCUGCAGGUCGACUCUAGAAAACAUG”, the binding signal is 2.84 log2 enrichment (interaction score) in the experiment with PUM1 PUF domain R3-SKL, 3.28 log2 enrichment (interaction score) with PUM1 PUF domain R3-VRK and 1.41 log2 enrichment (interaction score) with PUM1 PUF domain R3-MCV.
With “GGCUAGAACUAGUGGAUCCCCCGGCGCCCGGCGGCUCGAGCCCGGGUAAGUUUAAAUAGUCUGCAUGCCGCCGGGCGCCAUGCCUGCAGGUCGACUCUAGAAAACAUG”, the binding signal is 3.5 log2 enrichment (interaction score) with PUM1 PUF domain R7-MSR and 3.4 log2 enrichment (interaction score) with PUM1 PUF domain R7-RIR.
For “GGCUAGAACUAGUGGAUCCCCCGGCGCCCGGCGGCUCGAGCCCGGGUAAGCGUAAAUAGUCUGCAUGCCGCCGGGCGCCAUGCCUGCAGGUCGACUCUAGAAAACAUG”, in the experiment with PUM1 PUF domain R8-PHR, the binding signal is 4.58 log2 enrichment (interaction score).

(Values after PMC8384837, “Expanding the binding specificity for RNA recognition by a PUF domain”.)
